Measured values published in the supplement of paper PMC6555819.

Experiments:
Assay in all cases: PBM binding z-score (relative to random genomic background probes); higher = stronger binding; sequences stand for … in GC…GCGATTGACAGCGTAGAATGAAGG
[1] = test system: RARb homodimer (NR concentration 270 nM)
Outline: (§1)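 Binding buffer was PBS pH 7.4 with 2% milk, 0.02% Triton X-100, 1 mM DTT, 0.2 mg/mL BSA and 0.4 mg/ml salmon testes DNA. In it, ligand-free nuclear receptor dimers were incubated 1 h on custom Agilent 4×180K protein-binding microarrays carrying double-stranded probes. Antibodies against each partner (one per run) detected binding, and z-scores were calculated against random background probes after regression normalization of scanned fluorescence.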

[2] = test system: RARg:RXRa (NR concentration 270 nM, RXRa partner concentration 90 nM)
Outline: as §1

[3] = test system: RARg homodimer (NR concentration 270 nM)
Outline: as §1

[4] = test system: RXRa DBDmut IVT, anti-RXR (DBD mutation: RXRa K156A/R161A, NR concentration 90 nM)
Outline: as §1

[5] = test system: RXRa homodimer (NR concentration 180 nM)
Outline: as §1

[6] = test system: THRa:RXRa (NR concentration 90 nM, RXRa partner concentration 90 nM)
Outline: as §1

[7] = test system: THRa homodimer (NR concentration 90 nM)
Outline: as §1

[8] = test system: VDR:RXRa (NR concentration 270 nM, RXRa partner concentration 90 nM)
Outline: as §1

[9] = test system: VDR homodimer (NR concentration 270 nM)
Outline: as §1

Sequence | PBM binding z-score [1] | PBM binding z-score [2] | PBM binding z-score [3] | PBM binding z-score [4] | PBM binding z-score [5] | PBM binding z-score [6] | PBM binding z-score [7] | PBM binding z-score [8] | PBM binding z-score [9]
ATACCAAGGTGATGGTGAGGTCGTTGATACTAAC | 1.83 | 1.84 | 0.644 | 0.506 | 1.11 | 3.24 | 2.44 | 3.28 | 2.63
ATCTCCAGGTAAAGATAGTTCAGTGAATGCAAAT | 1.03 | 0.342 | 0.839 | 0.0268 | -0.000636 | 1.06 | 0.451 | 0.845 | 0.711
CAAACTAGGTCACCGGAAGATCAAAGTCCGCATG | 3.35 | 4.78 | 5.35 | 1.93 | 3.67 | 3.63 | 1.81 | 2.62 | 0.906
ACTATCAGGCCAAGTTTGGGTCACTCAAACAAAG | 2.56 | 2.71 | 2.11 | 0.348 | 0.935 | 2.93 | 1.81 | 1.01 | 0.829
ATCTCTAGGTAACCAAGTTCTGTGAATGCCGAAC | 0.202 | 0.225 | 0.194 | -0.0032 | 0.246 | 0.718 | 0.76 | 0.866 | 0.355
GATACAGGGTCAGGGCCAGAGTACGCGTATTGAT | 3.15 | 4.29 | 4.19 | 0.901 | 4.15 | 2.89 | 0.838 | 3.14 | 1.2
TCCAGTTGGTCACGGAGGTCACACACGACGGGTA | 4.6 | 4.87 | 4.79 | 1.11 | 4.8 | 3.84 | 2.09 | 5.75 | 2.65
ACTTACGGGTCAACGAGGTTATACCACGCGTATA | 3.79 | 5.84 | 5.48 | 3.08 | 6.66 | 3.97 | 1.34 | 7.92 | 4.44
GCTAGCAGGCCATTTGGGTCAGTCAATGACGGGC | 1.42 | 0.49 | 1.01 | -0.27 | 0.218 | 0.812 | -0.371 | 0.157 | -0.151
ATCTCTAGGTAATGTTCAGTGAAAGATCGATAGA | -0.207 | 0.262 | 0.561 | 0.333 | 0.234 | 0.493 | 0.382 | 0.188 | 0.364
GCTGCTAGCTCAGGTTGGTCAGCTAACGGGTACG | -0.467 | -0.618 | -0.751 | -0.375 | -1.02 | -0.615 | -0.751 | -0.71 | -0.32
AGCCAAAGTTCATCTAGGTAACGTAAGATATGCT | 4.1 | 5.56 | 5.88 | 4.5 | 4.72 | 3.15 | 0.256 | 4.48 | 5.28
CATACAGGGTCAGCTAGGACAGAGTAGGGACGGC | 3.14 | 4.21 | 4.66 | 1.58 | 3.74 | 3.54 | 1.31 | 4.03 | 1.19
CCTACTGGGACATTCAGAGGTCATTGATCATATG | 4.09 | 3.72 | 3.06 | 1.77 | 4.05 | 3.38 | 1.9 | 4.18 | 4.08
TCTTGTAGATCATGCAGGTTAAGAAAGCCTGAGT | 0.268 | 0.108 | 0.0949 | 0.784 | 0.65 | 0.509 | -0.0439 | 0.976 | 0.115
TGATTGAGGTTAAAGATCAGGGAACGTGGCGTCG | 1.01 | 2.5 | 1.35 | 0.759 | 3.67 | 2.57 | 0.317 | 1.94 | 0.679
AGAACGAGGGCAATGAGTTGATAGCACGGGTGGC | 0.844 | 0.952 | 1.54 | 1.78 | 0.91 | 0.824 | -0.00899 | 4.96 | 2.26
TCGAGTAGGTTAGTCGGGGCATGCAGCCAACATA | 0.498 | -0.0315 | -0.00519 | 0.0884 | 0.113 | 0.978 | -0.26 | 1.24 | -0.157
ATCGGAAGGTCGACGAGGTGAGTATACACCGTTT | 1.95 | 2.32 | 2.65 | 0.311 | 2.37 | 3.04 | 0.579 | 3.87 | 0.813
ACAGACAGGTGATGAAGGTAACCCAGGCTATCAT | 0.672 | 0.398 | 0.392 | -0.925 | 0.473 | 0.892 | 0.124 | -0.00497 | -0.253
TCATACAGGTAAACAGGTGAAAGTCCGTAAGTTA | 1.16 | 0.793 | 0.447 | 1.62 | 1.12 | 1.05 | 0.697 | 1.2 | 0.33
GCTAGCAGGCCATTTGGGTCCCTCAATGACGGGC | -0.901 | -0.417 | -0.379 | -0.721 | -0.4 | 0.249 | -1.01 | -0.73 | -0.499
CGAACTAGCTCATTGACAGGACAGTGAATAGTAA | 0.184 | -0.00563 | 0.0455 | 0.00616 | -0.33 | -0.0508 | -0.291 | -0.486 | -0.0514
ACAGACAGGTGAGTGCAGGTAACTCAGCTGGACG | -0.104 | 0.091 | 0.426 | 0.222 | 0.412 | 1.69 | -0.612 | -0.127 | 0.269
CGAACTAGGTCATTGCCAGGACAGTGAATAGTAA | 2.72 | 4.1 | 4.21 | 2.5 | 2.73 | 3.32 | 1.54 | 2.42 | 1.49
CCTCGGAGGACAGAAGGTCAGCGCTGTCCGCTTT | 4.09 | 4.02 | 3.84 | 0.468 | 2.54 | 2.57 | -0.027 | 1.22 | 0.0447
